# Assay outcomes from PubChem BioAssay.
# RGS7-Gao reg: modulates binding of RGS7 to human Galphao; P09471; Multiplexed bead flow cytometry; actives lie on both sides; binding response (% of control), % at 10 µM; 220,000 compounds, 0.35% hits; in the data active means binding response below about 49% or above about 150%; inconclusive means no clear call, values can overlap the other calls; inactive means in between;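 further: fluorescent Galphao held in activated GDP-AlF4 state binding bead-coupled RGS7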
# GSH bead fluor: compound fluoresces at 488/530 nm on GSH beads; GSH beads flow cytometry, compound fluorescence 488/530 nm; stronger effect = higher value; fluorescence (KMESF) at 10 µM; 190,000 compounds, 0.25% hits; AID 1776; in the data active means fluorescence above about 89;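 further: glutathione beads carrying GST-tagged Bcl family fusion proteins plus one bare bead set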
# Avidin bead fluor: compound fluoresces at 488/530 nm on avidin beads; fluorescence (KMESF) at 10 µM; compound fluorescence 488/530 nm, flow cytometry; stronger effect = higher value; 220,000 compounds, 0.38% hits; in the data active means fluorescence above about 47
# RGS16-Gao: RGS16-Galphao interaction regulator (human). bead-based flow cytometry RGS16-Galphao binding, fluorescence; actives lie on both sides. O15492+P09471. AID 1441. binding response (% of control), % at 10 µM. 220,000 compounds, 0.38% hits;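 further: Galphao activated by GDP with aluminum fluoride before binding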
# Target sequence (O15492 whole entry, looked up): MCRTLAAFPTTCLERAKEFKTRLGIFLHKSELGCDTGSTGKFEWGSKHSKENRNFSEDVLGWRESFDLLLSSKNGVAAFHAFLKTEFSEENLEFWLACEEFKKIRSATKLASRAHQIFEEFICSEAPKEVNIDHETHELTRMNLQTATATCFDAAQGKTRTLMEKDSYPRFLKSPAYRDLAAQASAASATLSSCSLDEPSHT
# Target sequence (P09471 whole entry, looked up): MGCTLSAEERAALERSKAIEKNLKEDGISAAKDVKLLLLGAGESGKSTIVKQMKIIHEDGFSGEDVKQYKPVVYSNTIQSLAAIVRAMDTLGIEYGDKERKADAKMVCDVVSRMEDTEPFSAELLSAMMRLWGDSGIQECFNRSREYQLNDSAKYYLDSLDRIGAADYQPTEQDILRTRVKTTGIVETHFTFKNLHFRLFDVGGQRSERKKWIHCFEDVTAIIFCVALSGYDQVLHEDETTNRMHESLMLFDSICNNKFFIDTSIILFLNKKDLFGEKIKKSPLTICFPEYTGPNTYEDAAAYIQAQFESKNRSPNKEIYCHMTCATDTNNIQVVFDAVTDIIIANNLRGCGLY
# RGS8-Gao reg: human RGS8-Galphao interaction regulation; AID 1423; P09471; response (percent of control binding), % at 10 µM; multiplexed bead flow cytometry, RGS8-Galphao binding; actives lie on both sides; 220,000 compounds, 0.34% hits; in the data active means response below about 60% or above about 140%; inactive means in between;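 further: Galphao activated as the GDP aluminium fluoride complex binding bead-coupled RGS8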
# RGS4-Gao reg: human RGS4-Galphao interaction regulation; P09471; Multiplexed bead flow cytometry, RGS4-Galphao binding; actives lie on both sides; binding response (% of control), % at 10 µM; 220,000 compounds, 0.33% hits; AID 1415; in the data active means binding response below about 49% or above about 150%; inactive means in between;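 further: fluorescent Galphao activated with aluminum fluoride binding bead-coupled RGS4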
# RGS4-Gao HTS: regulators of human RGS4-Galphao interaction; shares compounds with RGS16-Gao; multiplexed bead flow cytometry, RGS–Galpha-o binding; RGS4–Galpha-o binding response, % at 10 µM; 1,600 compounds, 99% hits;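 further: fluorescently labeled Galpha-o bound to GDP with aluminium fluoride binding biotinylated RGS beads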
# Avidin counter: interferes with biotinylated probe binding to avidin beads; inhibition, % at 10 µM; 1,700 tested, under 10 active; streptavidin beads, fluorescein-biotin binding, flow cytometry; shares compounds with RGS16-Gao;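 active means inhibition above 50%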;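 further: median green fluorescence of gated singlet beads compared with DMSO control wells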
# RGS8-Gao confirm: confirmation of regulators of human RGS8-Galphao interaction; shares compounds with RGS16-Gao; bead-based flow cytometry RGS8-Galphao binding, fluorescence; actives lie on both sides; binding response (% of control), % at 10 µM; 1,700 compounds, 3% hits; AID 1836; in the data active means binding response below about 72% or above about 130%; inactive means in between;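 further: Galphao activated as GDP AlF4 complex before binding bead RGS8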
# RGS7-Gao single: RGS7-Galphao interaction regulation, single point confirmation. shares compounds with RGS16-Gao. bead-based flow cytometry RGS7-Galphao binding; actives lie on both sides. response (percent of control binding), % at 10 µM. 1,700 compounds, 7.8% hits; in the data active means response below about 75% or above about 130%; inactive means in between;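 further: fluorescent Galphao activated with GDP and aluminum fluoride binding bead-coupled RGS7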
# RGS16-Gao single: RGS16-Galphao interaction regulation, single point confirmation | response (% of control binding), % at 10 µM | shares compounds with RGS16-Gao | 1,700 compounds, 4% hits | bead-based flow cytometry, RGS16-Galphao binding; actives lie on both sides; in the data active means response below about 74% or above about 130%; inactive means in between;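 further: Galphao activated as the GDP aluminium fluoride complex binding bead-coupled RGS16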
# RGS4-Gao confirm: confirmation of regulators of human RGS4-Galphao interaction | shares compounds with RGS16-Gao | 1,700 compounds, 4% hits | RGS4-Galphao binding, multiplexed bead flow cytometry; actives lie on both sides | binding response (% of control), % at 10 µM; in the data active means binding response below about 74% or above about 130%; inactive means in between
# RGS19-Gao conf: confirmation of regulators of human RGS19-Galphao interaction; shares compounds with RGS16-Gao; bead-based flow cytometry RGS19-Galphao binding; actives lie on both sides; response (percent of control binding), % at 10 µM; 1,700 compounds, 5% hits; AID 1841; in the data active means response below about 50% or above about 160%; inactive means in between
# Numbers stand for hits; n = inactive; u = inconclusive; x = not tested or not shown; ! = not confirmed by another sample; [ ] = dose if it differs, or a comment. In the library only some 1.2% were active in any assay of this set; here they are far more common. Unless noted, how the calls were made is not given here.
SMILES,RGS7-Gao reg,GSH bead fluor,Avidin bead fluor,RGS16-Gao,RGS8-Gao reg,RGS4-Gao reg,RGS4-Gao HTS,Avidin counter,RGS8-Gao confirm,RGS7-Gao single,RGS16-Gao single,RGS4-Gao confirm,RGS19-Gao conf
Cc1ccc(-c2sc(C)nc2CC(=O)O)cc1,n,n,n,n,n,n,x,x,x,x,x,x,x
CCC(CO)NCCNC(CC)CO (stereo unspecified),n,n,n,n,n,27,x,n,n,n,n,n,n
N#C/C(=C\c1cccnc1)C(=O)NC1CCCCC1,n,n,n,n,n,n,x,x,x,x,x,x,x
COCc1nnc(NC(=O)c2ccc(NC(C)=O)cc2)s1,n,n,n,n,n,46,x,n,n,n,n,n,n
O=c1c2cc(Cl)ccc2[nH]c(=S)n1Cc1cccs1,n,n,n,17,n,n,94,n,n,n,n,n,n
COCCN1CCC(CNCc2c(C(=O)N3CCCCC3)nc3c(C)cccn23)C1 (stereo unspecified),u,x,n,n,n,n,x,x,x,x,x,x,x
NC(=O)c1ccc(NC(=O)CN2CCN(c3ccc(Cl)cc3)CC2)cc1,34.3,n,n,n,36.3,38.1,x,n,n,n,n,n,n
CC(=O)N(O)CCCCCNC(=O)CCC(=O)N(O)CCCCCNC(=O)CCC(=O)N(O)CCCCCN,n,n,n,n,51,n,61,n,53,58,42,57,n
O=S(=O)(N/N=C/c1ccc(F)cc1)c1ccccc1,n,n,n,n,n,n,x,x,x,x,x,x,x
O=C(c1ccccc1)c1ccc(OCCOCCN2CCN(Cc3ccccc3)CC2)cc1,n,n,n,n,n,n,x,x,x,x,x,x,x
COc1ccc(CCc2nnc(CCC(=O)N(C)Cc3ccnc4ccccc34)o2)cc1,n,n,n,n,n,n,x,x,x,x,x,x,x
COc1ccccc1N=C1SCC(=O)N1c1ccccc1OC,n,n,n,n,n,n,x,x,x,x,x,x,x
CC(=O)OCC(=O)NCc1ccc2c(c1)OCO2,n,n,n,n,n,n,x,x,x,x,x,x,x
CC(=O)C(/C=N/c1ncc(C(F)(F)F)cc1Cl)=C(\C)O,n,n,n,n,n,n,x,x,x,x,x,x,x
CNC(=O)/C(C#N)=C/c1cc(C)n(-c2ccc(N3CCOCC3)cc2)c1C,u,x,114,216[activator],n,254[activator],x,n,n,n,n,n,n
Cc1ccc(NC(=O)CO/N=C(\N)c2nonc2N)cc1C,n,n,n,25.0,n,n,91.9,n,n,n,n,n,n
S=C(NCc1ccco1)Nc1ccc(Oc2ccc(Cl)cc2)cc1,u,x,n,-19.8,14.0,-36.6,x,n,n,n,n,n,n
